# The supplement of paper PMC4466140
# Key:
# Test in all cases: SPOT peptide array binding signal intensity (averaged, normalized) (arbitrary units (background-subtracted, floor 0; scale differs between SH3 domains)); higher = stronger binding of the SH3 domain to the peptide
# AgAbp1 = target: AgAbp1
# Procedure, shortened: (§1)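 Detection of bound protein relied on anti-GST antibody, an HRP anti-mouse secondary and luminol, with imaging and quantification in Genespotter. The bound protein was GST-fused SH3 domains from four yeast species, incubated at 10 μg/ml overnight at 4°C in TBS-based blocking buffer on cellulose membranes carrying synthetic 15-mer peptides with cysteines replaced by serines. Binding signal is normalized, background-subtracted spot intensity averaged over replicates, in arbitrary units that differ between domains.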
# AgBbc1 = target: AgBbc1
# Procedure, shortened: as §1
# AgBem1-D1 = target: AgBem1-D1
# Procedure, shortened: as §1
# AgBzz1-D1 = target: AgBzz1-D1
# Procedure, shortened: as §1
# AgBzz1-D2 = target: AgBzz1-D2
# Procedure, shortened: as §1
# AgCyk3 = target: AgCyk3
# Procedure, shortened: as §1
# AgFus1 = target: AgFus1
# Procedure, shortened: as §1
# AgHof1 = target: AgHof1
# Procedure, shortened: as §1
# AgHse1 = target: AgHse1
# Procedure, shortened: as §1
# AgLsb1 = target: AgLsb1
# Procedure, shortened: as §1
# AgLsb4 = target: AgLsb4
# Procedure, shortened: as §1
# AgMyo5 = target: AgMyo5
# Procedure, shortened: as §1
# AgNbp2 = target: AgNbp2
# Procedure, shortened: as §1
# AgRvs167 = target: AgRvs167
# Procedure, shortened: as §1
# AgSho1 = target: AgSho1
# Procedure, shortened: as §1
# AgSla1-D1-D2 = target: AgSla1-D1-D2
# Procedure, shortened: as §1
# AgSla1-D3 = target: AgSla1-D3
# Procedure, shortened: as §1
# CaAbp1-D1 = target: CaAbp1-D1
# Procedure, shortened: as §1
# CaAbp1-D2 = target: CaAbp1-D2
# Procedure, shortened: as §1
# CaBbc1 = target: CaBbc1
# Procedure, shortened: as §1
# CaBem1-D1 = target: CaBem1-D1
# Procedure, shortened: as §1
# CaBzz1-D1 = target: CaBzz1-D1
# Procedure, shortened: as §1
# CaBzz1-D2 = target: CaBzz1-D2
# Procedure, shortened: as §1
# CaCyk3 = target: CaCyk3
# Procedure, shortened: as §1
# CaFus1 = target: CaFus1
# Procedure, shortened: as §1
# CaHof1 = target: CaHof1
# Procedure, shortened: as §1
# CaHse1 = target: CaHse1
# Procedure, shortened: as §1
# CaLsb1 = target: CaLsb1
# Procedure, shortened: as §1
# CaLsb4 = target: CaLsb4
# Procedure, shortened: as §1
# CaMyo5 = target: CaMyo5
# Procedure, shortened: as §1
# CaNbp2 = target: CaNbp2
# Procedure, shortened: as §1
# CaRvs167 = target: CaRvs167
# Procedure, shortened: as §1
# CaRvs167-3 = target: CaRvs167-3
# Procedure, shortened: as §1
# CaSho1 = target: CaSho1
# Procedure, shortened: as §1
# CaSla1-D1-D2 = target: CaSla1-D1-D2
# Procedure, shortened: as §1
# CaSla1-D3 = target: CaSla1-D3
# Procedure, shortened: as §1
# ScAbp1 = target: ScAbp1
# Procedure, shortened: as §1
# ScBbc1 = target: ScBbc1
# Procedure, shortened: as §1
# ScBem1-D1 = target: ScBem1-D1
# Procedure, shortened: as §1
# ScBzz1-D1 = target: ScBzz1-D1
# Procedure, shortened: as §1
# ScBzz1-D2 = target: ScBzz1-D2
# Procedure, shortened: as §1
# ScCyk3 = target: ScCyk3
# Procedure, shortened: as §1
# ScFus1 = target: ScFus1
# Procedure, shortened: as §1
# ScHof1 = target: ScHof1
# Procedure, shortened: as §1
# ScHse1 = target: ScHse1
# Procedure, shortened: as §1
# ScLsb1 = target: ScLsb1
# Procedure, shortened: as §1
# ScLsb2 = target: ScLsb2
# Procedure, shortened: as §1
# ScLsb3 = target: ScLsb3
# Procedure, shortened: as §1
# ScLsb4 = target: ScLsb4
# Procedure, shortened: as §1
# ScMyo3 = target: ScMyo3
# Procedure, shortened: as §1
# ScMyo5 = target: ScMyo5
# Procedure, shortened: as §1
# ScNbp2 = target: ScNbp2
# Procedure, shortened: as §1
# ScPex13 = target: ScPex13
# Procedure, shortened: as §1
# ScRvs167 = target: ScRvs167
# Procedure, shortened: as §1
# ScSho1 = target: ScSho1
# Procedure, shortened: as §1
# ScSla1-D1-D2 = target: ScSla1-D1-D2
# Procedure, shortened: as §1
# ScSla1-D3 = target: ScSla1-D3
# Procedure, shortened: as §1
# SpAbp1-D1 = target: SpAbp1-D1
# Procedure, shortened: as §1
# SpBbc1 = target: SpBbc1
# Procedure, shortened: as §1
# SpBzz1-D1 = target: SpBzz1-D1
# Procedure, shortened: as §1
# SpBzz1-D2 = target: SpBzz1-D2
# Procedure, shortened: as §1
# SpCyk3 = target: SpCyk3
# Procedure, shortened: as §1
# SpHof1 = target: SpHof1
# Procedure, shortened: as §1
# SpHof1-2 = target: SpHof1-2
# Procedure, shortened: as §1
# SpHof1-3 = target: SpHof1-3
# Procedure, shortened: as §1
# SpHse1 = target: SpHse1
# Procedure, shortened: as §1
# SpLsb1 = target: SpLsb1
# Procedure, shortened: as §1
# SpLsb4 = target: SpLsb4
# Procedure, shortened: as §1
# SpMyo1 = target: SpMyo1
# Procedure, shortened: as §1
# SpNbp2 = target: SpNbp2
# Procedure, shortened: as §1
# SpPex13 = target: SpPex13
# Procedure, shortened: as §1
# SpRvs167 = target: SpRvs167
# Procedure, shortened: as §1
# SpSla1-D1-D2 = target: SpSla1-D1-D2
# Procedure, shortened: as §1
# SpSla1-D3 = target: SpSla1-D3
# Procedure, shortened: as §1
binder,measurement,setting,value
HVRRSILALPLGVLL,SPOT peptide array binding signal intensity,AgAbp1,8
same,SPOT peptide array binding signal intensity,AgBbc1,2.75
same,SPOT peptide array binding signal intensity,AgBem1-D1,39
same,SPOT peptide array binding signal intensity,AgBzz1-D1,≤ 0
same,SPOT peptide array binding signal intensity,AgBzz1-D2,2.5
same,SPOT peptide array binding signal intensity,AgCyk3,1
same,SPOT peptide array binding signal intensity,AgFus1,605
same,SPOT peptide array binding signal intensity,AgHof1,22.8
same,SPOT peptide array binding signal intensity,AgHse1,325
same,SPOT peptide array binding signal intensity,AgLsb1,61.5
same,SPOT peptide array binding signal intensity,AgLsb4,201
same,SPOT peptide array binding signal intensity,AgMyo5,≤ 0
same,SPOT peptide array binding signal intensity,AgNbp2,57
same,SPOT peptide array binding signal intensity,AgRvs167,0.5
same,SPOT peptide array binding signal intensity,AgSho1,64
same,SPOT peptide array binding signal intensity,AgSla1-D1-D2,6
same,SPOT peptide array binding signal intensity,AgSla1-D3,5
same,SPOT peptide array binding signal intensity,CaAbp1-D1,120
same,SPOT peptide array binding signal intensity,CaAbp1-D2,85
same,SPOT peptide array binding signal intensity,CaBbc1,10
same,SPOT peptide array binding signal intensity,CaBem1-D1,10
same,SPOT peptide array binding signal intensity,CaBzz1-D1,21
same,SPOT peptide array binding signal intensity,CaBzz1-D2,22
same,SPOT peptide array binding signal intensity,CaCyk3,3
same,SPOT peptide array binding signal intensity,CaFus1,2060
same,SPOT peptide array binding signal intensity,CaHof1,≤ 0
same,SPOT peptide array binding signal intensity,CaHse1,25
same,SPOT peptide array binding signal intensity,CaLsb1,0.25
same,SPOT peptide array binding signal intensity,CaLsb4,47
same,SPOT peptide array binding signal intensity,CaMyo5,5.25
same,SPOT peptide array binding signal intensity,CaNbp2,450
same,SPOT peptide array binding signal intensity,CaRvs167,16.8
same,SPOT peptide array binding signal intensity,CaRvs167-3,7.75
same,SPOT peptide array binding signal intensity,CaSho1,439
same,SPOT peptide array binding signal intensity,CaSla1-D1-D2,≤ 0
same,SPOT peptide array binding signal intensity,CaSla1-D3,25
same,SPOT peptide array binding signal intensity,ScAbp1,22
same,SPOT peptide array binding signal intensity,ScBbc1,≤ 0
same,SPOT peptide array binding signal intensity,ScBem1-D1,10
same,SPOT peptide array binding signal intensity,ScBzz1-D1,12.5
same,SPOT peptide array binding signal intensity,ScBzz1-D2,3.5
same,SPOT peptide array binding signal intensity,ScCyk3,56
same,SPOT peptide array binding signal intensity,ScFus1,522
same,SPOT peptide array binding signal intensity,ScHof1,1.5
same,SPOT peptide array binding signal intensity,ScHse1,772
same,SPOT peptide array binding signal intensity,ScLsb1,5.5
same,SPOT peptide array binding signal intensity,ScLsb2,≤ 0
same,SPOT peptide array binding signal intensity,ScLsb3,182
same,SPOT peptide array binding signal intensity,ScLsb4,15.5
same,SPOT peptide array binding signal intensity,ScMyo3,≤ 0
same,SPOT peptide array binding signal intensity,ScMyo5,≤ 0
same,SPOT peptide array binding signal intensity,ScNbp2,114
same,SPOT peptide array binding signal intensity,ScPex13,≤ 0
same,SPOT peptide array binding signal intensity,ScRvs167,22.2
same,SPOT peptide array binding signal intensity,ScSho1,1000
same,SPOT peptide array binding signal intensity,ScSla1-D1-D2,5
same,SPOT peptide array binding signal intensity,ScSla1-D3,2
same,SPOT peptide array binding signal intensity,SpAbp1-D1,124
same,SPOT peptide array binding signal intensity,SpBbc1,2
same,SPOT peptide array binding signal intensity,SpBzz1-D1,30
same,SPOT peptide array binding signal intensity,SpBzz1-D2,≤ 0
same,SPOT peptide array binding signal intensity,SpCyk3,3
same,SPOT peptide array binding signal intensity,SpHof1,49
same,SPOT peptide array binding signal intensity,SpHof1-2,8.5
same,SPOT peptide array binding signal intensity,SpHof1-3,180
same,SPOT peptide array binding signal intensity,SpHse1,508
same,SPOT peptide array binding signal intensity,SpLsb1,2
same,SPOT peptide array binding signal intensity,SpLsb4,73.5
same,SPOT peptide array binding signal intensity,SpMyo1,2.5
same,SPOT peptide array binding signal intensity,SpNbp2,194
same,SPOT peptide array binding signal intensity,SpPex13,≤ 0
same,SPOT peptide array binding signal intensity,SpRvs167,9.83
same,SPOT peptide array binding signal intensity,SpSla1-D1-D2,2
same,SPOT peptide array binding signal intensity,SpSla1-D3,1
